A word on the ΔTm: it is the shift of the melting midpoint relative to a reference.

Holding throughout (conditions): Compound concentration 20.0 uM
For assay [1], the target named is Tyrosine-protein kinase ABL1 (Homo sapiens) (UniProt P00519).
Assay [2] concerns the target Bromodomain-containing protein 4 (Homo sapiens) (UniProt O60885).
Assay [3] deals with Cyclin-dependent kinase 2 (Homo sapiens) (UniProt P24941).
Assay [4] concerns the target Casein kinase I isoform delta (Homo sapiens) (UniProt P48730).
The target of assay [5] is Glycogen synthase kinase-3 beta (Homo sapiens) (UniProt P49841).
Assay [6] deals with Mitogen-activated protein kinase 1 (Homo sapiens) (UniProt P28482).
Assay [7] addresses T1, Aurora kinase A (Homo sapiens) (UniProt O14965).
T1 sequence (whole entry): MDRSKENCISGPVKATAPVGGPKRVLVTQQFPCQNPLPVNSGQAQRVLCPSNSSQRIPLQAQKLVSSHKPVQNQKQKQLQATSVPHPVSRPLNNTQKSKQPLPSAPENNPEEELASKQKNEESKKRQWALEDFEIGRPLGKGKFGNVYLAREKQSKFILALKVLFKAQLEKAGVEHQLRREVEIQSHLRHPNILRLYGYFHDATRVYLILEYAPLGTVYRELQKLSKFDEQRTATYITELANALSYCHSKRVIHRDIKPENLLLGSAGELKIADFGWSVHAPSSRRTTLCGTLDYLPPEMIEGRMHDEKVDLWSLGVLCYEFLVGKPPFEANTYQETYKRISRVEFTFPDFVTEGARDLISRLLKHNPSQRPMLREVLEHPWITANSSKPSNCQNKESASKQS

Assay [8] concerns the target T2, Transcription intermediary factor 1-alpha (Homo sapiens) (UniProt O15164).
T2 sequence (whole entry): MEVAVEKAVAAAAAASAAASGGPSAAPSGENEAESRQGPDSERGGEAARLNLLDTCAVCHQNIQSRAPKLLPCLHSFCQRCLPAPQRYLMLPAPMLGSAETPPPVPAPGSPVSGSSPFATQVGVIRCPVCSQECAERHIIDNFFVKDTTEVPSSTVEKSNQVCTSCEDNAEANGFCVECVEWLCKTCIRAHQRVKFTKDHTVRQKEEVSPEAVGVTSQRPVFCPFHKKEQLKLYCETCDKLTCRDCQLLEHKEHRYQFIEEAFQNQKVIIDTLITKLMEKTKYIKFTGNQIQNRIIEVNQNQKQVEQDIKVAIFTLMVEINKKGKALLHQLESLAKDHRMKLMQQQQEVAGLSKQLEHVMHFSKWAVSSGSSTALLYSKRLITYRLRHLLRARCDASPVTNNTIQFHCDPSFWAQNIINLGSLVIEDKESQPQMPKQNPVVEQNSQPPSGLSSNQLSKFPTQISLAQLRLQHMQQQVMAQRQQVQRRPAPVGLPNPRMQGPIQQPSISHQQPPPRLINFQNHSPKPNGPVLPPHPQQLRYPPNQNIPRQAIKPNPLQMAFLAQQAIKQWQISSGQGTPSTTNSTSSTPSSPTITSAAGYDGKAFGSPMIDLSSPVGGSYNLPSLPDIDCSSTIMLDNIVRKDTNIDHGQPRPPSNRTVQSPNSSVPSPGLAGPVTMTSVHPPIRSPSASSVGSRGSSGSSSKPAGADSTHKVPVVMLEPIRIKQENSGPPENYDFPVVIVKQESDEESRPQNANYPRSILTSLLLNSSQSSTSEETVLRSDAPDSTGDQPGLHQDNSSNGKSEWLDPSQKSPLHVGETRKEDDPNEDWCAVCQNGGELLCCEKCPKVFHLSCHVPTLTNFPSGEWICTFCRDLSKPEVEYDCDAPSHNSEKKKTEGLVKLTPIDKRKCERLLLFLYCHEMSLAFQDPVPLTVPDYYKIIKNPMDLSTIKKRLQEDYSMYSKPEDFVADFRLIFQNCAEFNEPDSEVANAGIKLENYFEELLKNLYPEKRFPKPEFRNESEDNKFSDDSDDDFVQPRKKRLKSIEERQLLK

Sequence of Mitogen-activated protein kinase 1 (Homo sapiens) (P28482 whole entry): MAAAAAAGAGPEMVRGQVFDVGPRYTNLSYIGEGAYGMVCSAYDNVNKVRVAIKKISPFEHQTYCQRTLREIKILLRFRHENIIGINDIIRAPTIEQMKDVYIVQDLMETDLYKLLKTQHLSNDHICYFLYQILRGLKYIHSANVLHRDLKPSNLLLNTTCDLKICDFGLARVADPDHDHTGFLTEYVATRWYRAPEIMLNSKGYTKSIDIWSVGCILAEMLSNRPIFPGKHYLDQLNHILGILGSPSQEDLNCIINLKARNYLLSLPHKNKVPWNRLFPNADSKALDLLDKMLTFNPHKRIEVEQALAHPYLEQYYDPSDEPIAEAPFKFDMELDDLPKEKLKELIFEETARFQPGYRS
Sequence of Casein kinase I isoform delta (Homo sapiens) (P48730 whole entry, looked up, canonical isoform): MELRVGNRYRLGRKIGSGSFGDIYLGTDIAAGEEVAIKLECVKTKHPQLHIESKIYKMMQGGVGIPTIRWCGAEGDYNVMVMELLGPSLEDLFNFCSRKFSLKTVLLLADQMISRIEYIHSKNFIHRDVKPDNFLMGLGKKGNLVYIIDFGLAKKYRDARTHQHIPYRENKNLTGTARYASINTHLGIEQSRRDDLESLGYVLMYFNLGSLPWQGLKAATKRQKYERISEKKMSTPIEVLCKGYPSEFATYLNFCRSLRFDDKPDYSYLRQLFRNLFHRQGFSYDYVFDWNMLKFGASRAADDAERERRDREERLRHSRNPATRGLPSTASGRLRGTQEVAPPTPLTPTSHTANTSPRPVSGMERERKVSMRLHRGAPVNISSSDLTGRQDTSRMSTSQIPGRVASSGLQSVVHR
Sequence of Glycogen synthase kinase-3 beta (Homo sapiens) (P49841 whole entry, looked up): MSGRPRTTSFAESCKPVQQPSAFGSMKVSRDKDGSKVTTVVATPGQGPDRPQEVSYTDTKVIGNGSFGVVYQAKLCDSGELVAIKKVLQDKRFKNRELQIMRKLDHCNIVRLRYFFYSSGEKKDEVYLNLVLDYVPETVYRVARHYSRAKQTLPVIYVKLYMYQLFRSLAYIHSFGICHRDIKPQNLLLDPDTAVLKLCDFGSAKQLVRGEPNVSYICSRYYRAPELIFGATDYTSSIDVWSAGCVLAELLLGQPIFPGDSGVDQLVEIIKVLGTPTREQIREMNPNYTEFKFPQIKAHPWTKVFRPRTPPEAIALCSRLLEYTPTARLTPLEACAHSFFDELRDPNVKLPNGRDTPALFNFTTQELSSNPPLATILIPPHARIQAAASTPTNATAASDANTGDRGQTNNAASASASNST
Sequence of Tyrosine-protein kinase ABL1 (Homo sapiens) (P00519 whole entry): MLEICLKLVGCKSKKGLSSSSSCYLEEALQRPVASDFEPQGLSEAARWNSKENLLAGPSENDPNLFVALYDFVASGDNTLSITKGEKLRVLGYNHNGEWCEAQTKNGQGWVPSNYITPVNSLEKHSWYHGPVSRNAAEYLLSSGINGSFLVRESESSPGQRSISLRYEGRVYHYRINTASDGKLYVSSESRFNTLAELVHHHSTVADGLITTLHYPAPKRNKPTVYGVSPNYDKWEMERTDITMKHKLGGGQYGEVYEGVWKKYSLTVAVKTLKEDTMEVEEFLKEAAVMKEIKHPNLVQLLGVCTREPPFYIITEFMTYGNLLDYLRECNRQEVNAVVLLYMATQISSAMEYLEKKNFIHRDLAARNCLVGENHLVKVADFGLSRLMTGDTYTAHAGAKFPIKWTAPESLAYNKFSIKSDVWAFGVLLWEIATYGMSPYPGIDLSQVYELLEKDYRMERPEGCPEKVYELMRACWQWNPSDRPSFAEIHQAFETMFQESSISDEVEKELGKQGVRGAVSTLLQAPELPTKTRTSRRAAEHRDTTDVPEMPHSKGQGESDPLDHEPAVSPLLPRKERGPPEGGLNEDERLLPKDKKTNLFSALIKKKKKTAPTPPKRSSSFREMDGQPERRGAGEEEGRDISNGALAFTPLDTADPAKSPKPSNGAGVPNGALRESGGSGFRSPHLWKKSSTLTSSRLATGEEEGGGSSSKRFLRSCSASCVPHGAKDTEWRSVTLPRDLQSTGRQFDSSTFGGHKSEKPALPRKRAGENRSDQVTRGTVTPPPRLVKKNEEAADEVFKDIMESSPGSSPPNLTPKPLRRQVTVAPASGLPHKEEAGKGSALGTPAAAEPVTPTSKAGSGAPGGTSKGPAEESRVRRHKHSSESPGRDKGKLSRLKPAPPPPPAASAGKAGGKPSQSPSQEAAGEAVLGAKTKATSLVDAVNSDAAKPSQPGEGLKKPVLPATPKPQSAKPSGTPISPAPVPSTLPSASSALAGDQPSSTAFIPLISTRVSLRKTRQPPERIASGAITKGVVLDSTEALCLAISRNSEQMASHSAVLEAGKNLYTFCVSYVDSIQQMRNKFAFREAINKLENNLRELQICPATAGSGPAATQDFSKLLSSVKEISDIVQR

As to `CC(=O)Nc1ccc(-c2cc(-c3ccccc3)nc3cc(C(=O)NCCCn4ccnc4)nn23)cc1`, the ΔTm in assay [1] is 0.52 °C; in assay [2], 1.46 °C; in assay [3] it was -0.15 °C; in assay [4], 1.15 °C; in assay [5], -0.59 °C; in assay [6] it was 0.9 °C. Also, the results for the ΔTm in assay [7] and in assay [8] were -0.25 °C and -2.15 °C, respectively.
For the compound `Cc1c(NC(=O)c2cc(C(N)=O)nc3cc(F)ccc23)c(C(F)(F)F)nn1Cc1ccc(C#N)cc1`, the ΔTm in assay [1] was 0.61 °C; in assay [2], -2.09 °C; in assay [3], 0.06 °C; in assay [4], 0.03 °C; in assay [5], 0.78 °C; in assay [6] it was 0.34 °C. In addition, the figures for the ΔTm in assay [7] and in assay [8] were -2.13 °C and 1.34 °C, respectively.
`CC(=O)N[C@@H](CC(=O)O)C(=O)N[C@@H](CCC(=O)O)C(=O)N[C@H](C(=O)N[C@@H](CC(=O)O)C(=O)CCl)C(C)C`: the ΔTm in assay [1] was 0.1 °C; in assay [2], -2.64 °C; in assay [3], -0.35 °C; in assay [4] it was -0.06 °C; in assay [5] it was 0.4 °C; in assay [6], -0.58 °C. Besides, the figures for the ΔTm in assay [7] and in assay [8] were -1.91 °C and -0.93 °C, respectively.
With `CC(=O)N1CCC(c2ccc(C(=O)NC(=N)N)cc2C(F)(F)F)CC1`, the ΔTm in assay [1] is 0.12 °C; in assay [2] it was 0.39 °C; in assay [3] it was 0.7 °C; in assay [4] it was -0.02 °C; in assay [5], -0.96 °C; in assay [6], 0.47 °C. Moreover, the results for the ΔTm in assay [7] and in assay [8] were -0.69 °C and 1.39 °C, respectively.
For `CC(C)(C)NS(=O)(=O)c1cccc2c(NC(=O)[C@H](Cc3ccccc3)NC(=O)C3CCCCC3)cccc12`, the ΔTm in assay [1] is 0.13 °C; in assay [2] it was 1.07 °C; in assay [3], 0.3 °C; in assay [4], -1.46 °C; in assay [5] it was -0.2 °C; in assay [6], -10.5 °C. Besides, the ΔTm in assay [7] is -2.29 °C; in assay [8], 2.01 °C.
As for `Nc1ncnc2nc(-c3ccc(N4CCOCC4)nc3)cc(-c3cccc(Br)c3)c12`, the ΔTm in assay [1] was 4.32 °C; in assay [2], -3.54 °C; in assay [3], 0.07 °C; in assay [4] it was 2.63 °C; in assay [5], -0.95 °C; in assay [6], -0.25 °C. In addition, the ΔTm in assay [7] stood at 0.37 °C; in assay [8], 0.24 °C.
Take `Nc1ccc(-c2cccs2)cc1NC(=O)c1ccc2nc(N3CCNCC3)ccc2c1`: the ΔTm in assay [1] was 3.35 °C; in assay [2], -2.49 °C; in assay [3] it was 1.41 °C; in assay [4], 0.14 °C; in assay [5] it was 0.38 °C; in assay [6] it was -0.25 °C. Further, the values for the thermal shift (ΔTm) in assay [7] and in assay [8] were -0.39 °C and -0.74 °C, respectively.
As for `Cc1nn2c(nc(O)c3cccnc32)c1C#N`, the ΔTm in assay [1] was 0.68 °C; in assay [2], -3.07 °C; in assay [3], 0.02 °C; in assay [4], -0.11 °C; in assay [5], -0.51 °C; in assay [6] it was 0.18 °C. Besides, the ΔTm in assay [7] is -2.1 °C; in assay [8] it was 1.17 °C.
In the case of `Cn1ncnc1[C@H]1C2=c3c(cc(F)cc3=N[C@@H]1c1ccc(F)cc1)C(=O)NN2`, the ΔTm in assay [1] is 0.89 °C; in assay [2], 0.71 °C; in assay [3] it was 0.22 °C; in assay [4] it was -0.5 °C; in assay [5] it was 0.19 °C; in assay [6], 0.14 °C. Also, the ΔTm is -1.59 °C in assay [7] and 0.57 °C in assay [8].
`COc1cc2c(cc1-c1c(C)noc1C)[nH]c1nc(C)nc(-c3ccnc4ccccc34)c12`: the ΔTm in assay [1] is 0.56 °C; in assay [2], 11.5 °C; in assay [3] it was -0.3 °C; in assay [4] it was -0.15 °C; in assay [5], 0.97 °C; in assay [6], 0.15 °C. Further, the ΔTm is -2.62 °C in assay [7] and -0.1 °C in assay [8].
For `CC(C)c1ccc(C(=O)N=C(N)N)cc1S(C)(=O)=O`, the thermal shift (ΔTm) in assay [1] is 0.77 °C; in assay [2] it was -2.81 °C; in assay [3] it was 0.03 °C; in assay [4], -0.25 °C; in assay [5] it was -0.76 °C; in assay [6], 0.04 °C. Also, the ΔTm in assay [7] was -2.37 °C; in assay [8], -0.41 °C.

For the origin of these results see ChEMBL document CHEMBL5724796, “Tm Shift (DSF) assay results for EUbOPEN Chemogenomics Library” (2024).
